{"source": "PubChem BioAssay", "note": "The source made the active and inactive calls. Cut-off read from the data, not from the text of the source: active = inhibition above about 30%; inactive = the rest."}
{"system": "transactivating tegument protein VP16 (Human herpesvirus 1), Gal4-VP16 luciferase reporter", "experiment": "repression of VP16-driven luciferase reporter – cell-based, luminescence, high throughput, counter-screen for SRC3 inhibitor project (AID 588794)", "details": "mammalian cells, at 3.6 µM, stronger effect = higher value"}
{"smiles": "CC1=CC2/C=C(\\C)CCC(O)C(O)/C=C/C(=O)C23C(=O)NC(CC(C)C)C3C1C", "note": "(stereo unspecified)", "inhibition": "54.8% (active)"}
{"smiles": "C[C@H]1CCC[C@@H](O)CCC/C=C/c2cc(O)cc(O)c2C(=O)O1", "inhibition": "63.4% (active)"}
{"smiles": "O=c1[nH]c2ccccc2n1C1CCN(C(c2cc3ccccc3o2)c2nnnn2Cc2ccccc2)CC1", "note": "(stereo unspecified)", "inhibition": "9.7% (inactive)"}
{"smiles": "CCn1c(O)c(C=NCCN2CCOCC2)c(=O)n(CC)c1=S", "inhibition": "7.94% (inactive)"}
{"smiles": "CC(=C1C(=O)c2ccccc2C1=O)N1CCN(CCN=Cc2c(O)n(C)c(=O)n(C)c2=O)CC1", "inhibition": "-5.29% (inactive)"}
{"smiles": "Cc1cc(C)n(-c2ccc(NN=C(C#N)C#N)cc2)n1", "inhibition": "61.8% (active)"}
{"smiles": "Cc1cc(C)cc(NC2=NCCCS2)c1", "inhibition": "1.9% (inactive)"}
{"smiles": "CSCCC(c1nnnn1Cc1ccccc1)N1CCC(n2c(=O)[nH]c3ccccc32)CC1", "note": "(stereo unspecified)", "inhibition": "46.3% (active)"}
{"smiles": "CCCc1nc2ccc(Br)cc2c(=O)n1-c1ccc([N+](=O)[O-])c(C(F)(F)F)c1", "inhibition": "11.2% (inactive)"}
{"smiles": "O=c1[nH]c2ccccc2n1C1CCN(C(c2nnnn2Cc2ccccc2)C2CC2)CC1", "note": "(stereo unspecified)", "inhibition": "20.9% (inactive)"}
{"smiles": "O=C(CSC1c2ccccc2-c2ccccc21)N/N=C/c1ccccc1O", "inhibition": "21.9% (inactive)"}
{"smiles": "O=c1[nH]c2ccccc2n1C1CCN(C(CCc2ccccc2)c2nnnn2C2CCCC2)CC1", "note": "(stereo unspecified)", "inhibition": "7.82% (inactive)"}
{"smiles": "CCn1nc(/C=C/c2ccccc2)nc2c(=O)n(C)c(=O)nc1-2", "inhibition": "9.67% (inactive)"}
{"smiles": "Cc1ccc(C[n+]2c(-c3ccc(C)cc3)cc(-c3ccc(C)cc3)cc2-c2ccc(C)cc2)cc1", "inhibition": "87.9% (active)"}
{"smiles": "CSCCC(c1nnnn1-c1ccc2c(c1)OCCO2)N1CCC(n2c(=O)[nH]c3ccccc32)CC1", "note": "(stereo unspecified)", "inhibition": "14.7% (inactive)"}
{"smiles": "O=c1[nH]c2ccccc2n1C1CCN(C(CCc2ccccc2)c2nnnn2-c2ccc3c(c2)OCCO3)CC1", "note": "(stereo unspecified)", "inhibition": "48.9% (active)"}
{"smiles": "COc1ccc(-n2nnnc2C(c2cccc3ccccc23)N2CCC(n3c(=O)[nH]c4ccccc43)CC2)cc1", "note": "(stereo unspecified)", "inhibition": "4.21% (inactive)"}
{"smiles": "C/C(=N\\Nc1ccccc1)c1c(O)[nH]c(=O)[nH]c1=O", "inhibition": "17.7% (inactive)"}
{"smiles": "Cc1[nH]nc2ccc(-c3cncc(OC[C@@H](N)Cc4c[nH]c5ccccc45)c3)cc12", "inhibition": "97.1% (active)"}
{"smiles": "COC(=O)[C@@H]1[C@@H](C(=O)OC)C2(c3ccccc3-c3ccccc32)N(c2ccc(Cl)cc2)N1C#N", "inhibition": "30.6% (active)"}
{"smiles": "C=C1C(C)C2C(Cc3ccccc3)NC(=O)C23OC(=O)/C=C/C(O)CCCC(C)C/C=C/C3C1O", "note": "(stereo unspecified)", "inhibition": "22.1% (inactive)"}
{"smiles": "COc1ccc(-n2c(O)c(C(C)=NCCCn3ccnc3)c(=O)[nH]c2=O)cc1", "inhibition": "32.6% (active)"}
{"smiles": "COc1cc2c(cc1O)C[C@H]1NCCc3cc4c(c-2c31)OCO4", "inhibition": "33.2% (active)"}
{"smiles": "Cc1cc2c(C(C)C)c(O)c(O)c(C=O)c2c(O)c1-c1c(C)cc2c(C(C)C)c(O)c(O)c(C=O)c2c1O", "inhibition": "22.2% (inactive)"}
{"smiles": "O=c1[nH]c(=O)n(CCC2=CCCCC2)c(O)c1C=NC1CCN(Cc2ccccc2)CC1", "inhibition": "36.4% (active)"}
{"smiles": "COC(=O)C1CN(C#N)N(c2ccc(Cl)cc2)C12c1ccccc1-c1ccccc12", "note": "(stereo unspecified)", "inhibition": "33.5% (active)"}
